Rows were chosen to be rich in hits. Some 11% of all compounds tested hit in one or more screens of this group.
L3MBTL1 inh – qHTS Assay for the Inhibitors of L3MBTL1. AlphaScreen L3MBTL1–H3K9me1 peptide binding. Potency, µM (series often up to 57.1 µM), for the others: at the top dose activity, negative = inhibition, actives largely listed as inhibitors. 230,000 tested, 0.66% active. AID 485360, 2010. Lethal(3)malignant brain tumor-like protein 1 (Homo sapiens), Q9Y468; also: % is scaled to controls: 0 for no effect and ±100 for the full control effect; nearly all actives have a fitted effect of over 60% in size
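Displacement of a biotinylated histone H3(1-15) peptide monomethylated at Lys9 (75 nM) from L3MBTL1 (50 nM) was measured by AlphaScreen after a 30 min room-temperature compound incubation; cefsulodin titration served as intraplate control.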
BAZ2B block – qHTS Assay for Inhibitors of BAZ2B; 360,000 tested, 4.4% active; Potency, µM (highest dose often 114 µM), for the others: at the highest dose activity change, negative = inhibition, hits mostly inhibitors; AlphaScreen BAZ2B-H3K14Ac peptide displacement; Bromodomain adjacent to zinc finger domain protein 2B (Homo sapiens), Q9UIF8; also: % is scaled to controls: 0 for no effect and ±100 for the full control effect; nearly all actives have a fitted effect of over 60% in size
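Compounds, titrated to a top concentration of 110 uM, were incubated 30 min at room temperature with preformed BAZ2B/acetyl-K14 H3 peptide complex (50 nM each). Proximity signal was measured by AlphaScreen after 20 min with beads.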
G9a inh – qHTS Assay for Inhibitors of Histone Lysine Methyltransferase G9a. Histone-lysine N-methyltransferase EHMT2 (Homo sapiens), Q96KQ7. AID 504332, 2011. Potency, µM (titrated, usually from 102 µM), for inactives: top-dose activity, negative = inhibition, usual class: inhibitors. 350,000 tested, 8.8% active. G9a H3K9 monomethylation, AlphaScreen, 2 h; also: % is scaled to controls: 0 for no effect and ±100 for the full control effect; nearly all actives have a fitted effect of over 75% in size
Target sequence (Q96KQ7 913-1193 limits assumed): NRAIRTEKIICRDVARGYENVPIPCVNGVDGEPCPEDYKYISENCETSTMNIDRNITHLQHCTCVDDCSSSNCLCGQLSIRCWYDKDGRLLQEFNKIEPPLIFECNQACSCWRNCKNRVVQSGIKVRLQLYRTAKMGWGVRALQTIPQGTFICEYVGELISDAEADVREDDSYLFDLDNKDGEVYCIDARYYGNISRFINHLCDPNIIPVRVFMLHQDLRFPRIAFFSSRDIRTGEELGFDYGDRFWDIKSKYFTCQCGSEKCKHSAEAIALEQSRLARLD
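Using a bead-based AlphaScreen, monomethylated H3K9 product from 2 h room-temperature reactions (G9a 20 nM, peptide 500 nM, SAM 20 uM) was detected with 0.5 ug/mL rabbit anti-H3K9me1 antibody.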
HP1b binding inh – HTS for Inhibitors of HP1-beta Chromodomain Interactions with Methylated Histone Tails; AlphaScreen HP1-beta / biotin-H3K9me3 peptide binding; AID 540317, 2011; Potency, µM (top dose mostly 114 µM), for the others: at the highest dose activity change, negative = inhibition, hits mostly inhibitors; Chromobox protein homolog 1 (Homo sapiens), P83916; 390,000 tested, 0.56% active; also: nearly all actives have a fitted effect of over 70% in size
Target sequence (P83916 whole entry, looked up): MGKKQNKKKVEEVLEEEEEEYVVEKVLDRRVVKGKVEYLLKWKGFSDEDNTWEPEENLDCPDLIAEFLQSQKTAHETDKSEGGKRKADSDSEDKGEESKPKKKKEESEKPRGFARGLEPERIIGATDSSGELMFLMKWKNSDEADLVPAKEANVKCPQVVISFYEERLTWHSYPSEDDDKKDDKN
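Compound inhibition of the preformed complex between 50 nM HP1-beta and 50 nM biotinylated H3K9me3 peptide was read by AlphaScreen. Buffer was PBS pH 7.4 with 0.01% Tween-20. Incubations ran 30 min at room temperature, with 10 ug/mL donor/acceptor beads.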
JMJD2A Tudor inh – qHTS Assay for Inhibitors of JMJD2A-Tudor Domain | Lysine-specific demethylase 4A (Homo sapiens), O75164 | AlphaScreen JMJD2A-Tudor / H3K4me3 peptide binding | Potency, µM (titrated, usually from 114 µM), inactives show top-dose activity change, negative = inhibition, actives largely listed as inhibitors | 390,000 tested, 4.4% active | AID 504339, 2011; also: % is scaled to controls: 0 for no effect and ±100 for the full control effect; nearly all actives have a fitted effect of over 50% in size
* marks the source's active call; other numbers are inactive results; [ ] = another dose, or the depositor's remark. Calls follow the shape of the dose curve; as a rule, active = well fitted inhibition curve with a large enough effect; inconclusive = small, poorly fitted or top-dose-only effect; inactive = no such curve, though single readings can be large or run the other way. Potency is read from the fitted curve at half-maximal effect.

What do the screens show for `CC(=NNC(=S)N1CCCCCC1)c1cccc2cccnc12`?
HP1b binding inh: 50µM*; JMJD2A Tudor inh: 20µM*

What do the screens show for `CCOc1ccc(NCC(=O)Nc2ccc(Cl)cc2C)cc1`?
L3MBTL1 inh: -3%; BAZ2B block: inconclusive; G9a inh: 8.9µM*; HP1b binding inh: -2%; JMJD2A Tudor inh: inconclusive

What do the screens show for `CCCCOC(=O)Nc1ccc(N2CCOCC2)cc1`?
L3MBTL1 inh: -21%; BAZ2B block: -8%; G9a inh: 7.1µM*; HP1b binding inh: 8%; JMJD2A Tudor inh: -22%

What do the screens show for `COc1ccc(OC)c2c1C(=O)C(Cl)=C(Cl)C2=O`?
L3MBTL1 inh: 0%; BAZ2B block: 45µM*; HP1b binding inh: 2.2µM*; JMJD2A Tudor inh: 0.89µM*

How did S=C1NC2CCCCC2N1 (stereo unspecified) do in these assays?
L3MBTL1 inh: 4%; BAZ2B block: -22%; G9a inh: 9%; HP1b binding inh: 39%; JMJD2A Tudor inh: -5%

What do the screens show for `COc1ccccc1Nc1nc(-c2sc(NC(=O)C(C)(C)C)nc2C)cs1`?
L3MBTL1 inh: -6%; BAZ2B block: inconclusive; G9a inh: inconclusive; HP1b binding inh: -29%; JMJD2A Tudor inh: 63µM*

What do the screens show for `CC(=O)Nc1ccc(S(=O)(=O)Oc2ccc(C(=S)N3CCC(O)CC3)cc2)cc1`?
L3MBTL1 inh: -4%; BAZ2B block: -6%; G9a inh: 18µM*; HP1b binding inh: -11%; JMJD2A Tudor inh: -10%

Results for CN1CCc2nc3sc(C(=O)Nc4c(F)cccc4F)c(N)c3cc2C1 ?
BAZ2B block: -38%; G9a inh: 16µM*; HP1b binding inh: 26%; JMJD2A Tudor inh: -26%

How did Nc1ccc2c(c1)Cc1cc(N)c(Cl)cc1-2 do in these assays?
HP1b binding inh: inconclusive; JMJD2A Tudor inh: 45µM*

Results for CCCCCOC(=O)CCN1C(=O)/C(=C2\SC(=S)N(CCC(=O)OCCCCC)C2=O)SC1=S ?
L3MBTL1 inh: 52%; BAZ2B block: inconclusive; HP1b binding inh: -36%; JMJD2A Tudor inh: -11%

What do the screens show for `CCCSc1nc(C)c2cc(C)cc(C)c2n1`?
BAZ2B block: 105%; G9a inh: 78%[59 µM]; HP1b binding inh: 162%; JMJD2A Tudor inh: 69%

What do the screens show for `CCN(CC)S(=O)(=O)c1cccc(C(=O)N/N=C/c2cccc(O)c2O)c1`?
L3MBTL1 inh: -1%; BAZ2B block: 8%; G9a inh: 0%[59 µM]; HP1b binding inh: 14%; JMJD2A Tudor inh: -27%

How did O=C(Cn1ncc2ccsc2c1=O)N1CCN(c2ccc(Cl)cc2)CC1 do in these assays?
BAZ2B block: -25%; G9a inh: -28%[59 µM]; HP1b binding inh: 18%; JMJD2A Tudor inh: -20%

Results for O=C(COc1ccc(S(=O)(=O)NC2CCCCC2)cc1)Nc1ccc(C(F)(F)F)cc1 ?
BAZ2B block: 2%; G9a inh: 1%[59 µM]; HP1b binding inh: 32%; JMJD2A Tudor inh: -11%

Results for CN(C)c1ccc(P(=O)(COc2ccc([N+](=O)[O-])cc2)c2ccc(N(C)C)cc2)cc1 ?
L3MBTL1 inh: -41%; BAZ2B block: 25µM*; HP1b binding inh: inconclusive; JMJD2A Tudor inh: 22µM*

How did COc1ccc(OC)c(NC(=O)NNS(=O)(=O)c2ccc(C)cc2C)c1 do in these assays?
BAZ2B block: -16%; G9a inh: 30%; HP1b binding inh: 15%; JMJD2A Tudor inh: -7%

What do the screens show for `CCCn1cc(S(=O)(=O)c2ccc(Cl)cc2)c(=O)c2cc(OC)ccc21`?
BAZ2B block: inconclusive; G9a inh: 2%; HP1b binding inh: 20%; JMJD2A Tudor inh: 22µM*

Results for CC(=O)c1cc(O)c2ccccc2c1O ?
L3MBTL1 inh: -27%; BAZ2B block: 45µM*; G9a inh: 3.2µM*; HP1b binding inh: inconclusive; JMJD2A Tudor inh: 56µM*

From PubChem
